According to PubChem BioAssay AID372 (MTDP, 2006):
Values joined by “and” are separate entries in the source; they are usually repeats but may differ in a detail not shown here. Identical values can stand only once. About 770 (0.77%) of roughly 100,000 compounds were called active. The list comes from a sample in which actives are over-represented; it also holds similar structures and randomly drawn compounds. A number with no mark means an inactive call. Rule as the data show it: active = inhibition above about 50%; inactive = the rest.

biological target: Gag-Pol polyprotein (Human immunodeficiency virus type 1 group M subtype B (isolate HXB2)) (UniProt P04585); experiment: RNase H inhibition, HIV 1 Gag Pol polyprotein, FRET biochemical assay, screening (AID 372); conditions: HIV-1 RT RNase H, FRET RNA/DNA substrate fluorescence; at 10 µM; active compounds read high

Row | SMILES | inhibition
1 | O=C(N/N=C/c1coc2ccccc2c1=O)c1cc(O)cc(O)c1 | 55% (active)
2 | Clc1ccc(-c2nnc(-c3ccc4c(c3)OCO4)o2)c(Cl)c1 | 3%
3 | CC(C)(O)C#CCN1CCOCC1 | 0%
4 | COc1cc(C(=S)N2CCC(C)CC2)ccc1O | 7%
5 | COc1ccc(/C=C2\SC(=S)NC2=O)cc1C | 65% (active)
6 | N#Cc1ccccc1COc1ccc(C=C2C(=O)NC(=S)NC2=O)cc1Br | 46%
7 | CCOC(=O)c1sc(N/N=C/c2ccccc2O)nc1C | 58% (active)
8 | COc1ccc(C(=O)NC(=S)Nc2ccc([N+](=O)[O-])cc2C)cc1Cl | 18%
9 | O=C(NC(=S)Nc1cccc(-c2nc3ncccc3o2)c1)c1cccc(Cl)c1 | 23%
10 | COc1ccc(OC(C)C(=O)Nc2ccc(F)cc2)cc1 (stereo not drawn) | 0%
11 | COC(=O)c1cc(C(=O)NC2CCSC2=O)cc([N+](=O)[O-])c1 (stereo not drawn) | 10%
12 | N#Cc1c(SCC(=O)c2ccc(Cl)cc2)nc2c(c1-c1ccco1)CCCC2 | 12%
13 | COc1cccc(C(=O)Nc2ccc(-c3cnc(-c4ccc(NC(=O)c5cccc(OC)c5)cc4)nc3)cc2)c1 | 50% (active)
14 | CCCC(=O)Nc1cc(-c2nc3cc(Cl)ccc3o2)ccc1C | 12%
15 | COc1ccc(C(=O)NC(=S)Nc2ccc3oc(-c4cccc(F)c4)nc3c2)cc1Br | 56% (active)
16 | CCOc1ccc(C(=O)Nc2ccc(-c3nc4ccc(C)cc4o3)cc2)cc1Cl | 59% (active)
17 | CN(C)c1ccc(/C=C2\C(=O)N(c3nc(-c4ccc(Cl)cc4)cs3)N=C2c2ccccc2)cc1 | 37%
18 | Oc1cc(-c2ccccc2)c2c(c1)C1CCCCC1(N1CCOCC1)O2 (stereo not drawn) | 0%
19 | Cc1ccc(S(=O)(=O)/N=C2/C=C(N3CCOCC3)C(=O)c3ccccc32)cc1 | 5%
20 | CCN1C(=O)/C(=C2\SC(=O)N(Cc3ccccc3)C2=O)c2ccccc21 | 59% (active)
21 | COc1ccc(CC(=O)N2CCCc3ccccc32)cc1OC | 5%
22 | Cc1cc2nc(-c3cccc(NC(=O)/C=C/c4ccco4)c3)oc2cc1C | 12%
23 | COc1ccc(C(=O)N2CCN(C(c3ccccc3)c3ccccc3)CC2)cc1OC | 13%
24 | O=C(COc1ccc([N+](=O)[O-])cc1)Nc1ccc2oc(-c3ccc(Br)cc3)nc2c1 | 14%
25 | COc1ccc(CNC(=O)CN(c2ccccc2OC)S(=O)(=O)c2ccccc2)cc1 | 9%

Row | SMILES | inhibition
26 | O=C(CSc1nc2ccccc2s1)NNC(=O)NC1CCCCC1 | 0%
27 | COc1ccccc1N1C(=O)/C(=C/C(C)=C/c2ccccc2)SC1=S | 13%
28 | COc1ccc(C(=O)NC(=S)Nc2ccc(-c3nc4ccc(C)cc4o3)cc2)cc1[N+](=O)[O-] | 54% (active)
29 | COc1ccc(-n2nc3cc(C)c(NC(=O)c4ccc(-c5cccc([N+](=O)[O-])c5)o4)cc3n2)cc1 | 42%
30 | O=C(NC(=S)Nc1cc(Cl)c(Cl)cc1Cl)c1ccc(F)cc1 | 13%
31 | CCOc1ccc(/C=N/NC(=O)c2cc(-c3ccc4ccccc4c3)n[nH]2)cc1 | 14%
32 | O=C(Nc1cccc(NC(=O)C(Cl)(Cl)Cl)c1)c1ccc(Cl)cc1Cl | 13%
33 | O=C(O)c1ccc(N/N=C/c2ccccc2C(F)(F)F)cc1 | 6%
34 | O=C(NCc1ccccn1)Nc1ccc(Cl)c(Cl)c1 | 9%
35 | COc1cc(/C=C2\SC(=Nc3ccc(C)c(Cl)c3)NC2=O)cc(OC)c1OC | 21%
36 | COc1ccc(/C=C2/SC(=S)N(C)C2=O)cc1O | 43%
37 | CC(C)c1ccc(OCC(=O)Nc2ncc(S(=O)(=O)c3ccc([N+](=O)[O-])cc3)s2)cc1 | 58% (active)
38 | CCOC(=O)C1=C(C)N=c2s/c(=C\c3ccc(Br)o3)c(=O)n2C1c1ccc(OC)cc1OC (stereo not drawn) | 23%
39 | Cc1ccc(C(=O)N2CCc3ccccc32)cc1[N+](=O)[O-] | 5%
40 | Cc1cc2nn(-c3ccccc3)nc2cc1NC(=O)/C=C/c1ccccc1 | 12%
41 | CCC(C(=O)Nc1cc(Cl)ccc1OC)c1ccccc1 (stereo not drawn) | 29%
42 | CC12c3ccccc3C(C)(c3ccccc31)C1C(=O)NC(=O)C12 (stereo not drawn) | 3%
43 | COc1ccc(C(N)=CC(=O)C(C)(C)C)cc1 | 7%
44 | O=C(Cc1cccc2ccccc12)N/N=C/c1cc(Br)c(O)c(Br)c1O | 0%
45 | COc1cc(/C=C2/SC(=S)NC2=O)cc(Cl)c1OS(=O)(=O)c1ccc(C)cc1 | 54% (active)
46 | COC(=O)c1ccc(C2N(O)C3CCCCC3N2O)cc1 (stereo not drawn) | 15%
47 | COC(=O)c1c(NC(=O)c2ccccc2C)sc2c1CCC(C)C2 (stereo not drawn) | 12%
48 | CCOC(=O)c1ccc(NC(=O)Cc2ccc(Br)cc2)cc1 | 3%
49 | O=C(CSCc1cccc(Br)c1)N=Nc1c(O)[nH]c2ccccc12 | 16%
50 | COc1ccccc1-c1c(C(F)(F)F)oc2c(CN(C)C)c(O)ccc2c1=O | 24%

Row | SMILES | inhibition
51 | COc1cc(N/C=C(/C#N)c2nc(-c3ccc(OC)c(OC)c3)cs2)c(OC)cc1Cl | 48%
52 | COc1cccc(N2C(=O)/C(=C/c3cccc(O)c3)SC2=S)c1 | 29%
53 | Cc1cc(C)c(C(N)=O)c(Nc2ccccc2)n1 | 5%
54 | Cc1nc(=O)c(-c2ccccc2)c(C)n1-c1ccc(C(=O)O)c(O)c1 | 0%
55 | Cc1ccc(CN2CCN(/N=C\c3ccccc3)CC2)cc1 | 8%
56 | COc1cc(OC)c(NC(=O)C(Cl)(Cl)Cl)cc1Cl | 2%
57 | CC(C)OC(=O)c1ccc(NC(=O)c2ccc(Br)cc2)cc1 | 11%
58 | COc1cc(OC)cc(C(=O)Nc2ccc3oc(-c4ccc(Br)cc4)nc3c2)c1 | 27%
59 | O=C(NN1C(=O)/C(=C/c2ccc(Br)cc2)SC1=S)c1ccncc1 | 5%
60 | COc1ccc(C(=O)NC(=S)Nc2ccc(-c3nc4cc(C)ccc4o3)cc2)cc1Br | 21%
61 | Cc1ccc2cccc(OS(=O)(=O)c3cc(Cl)ccc3C)c2n1 | 47%
62 | CCOC(=O)/C=C/COc1ccc2oc(-c3ccccc3)c(C(=O)OCC)c2c1 | 10%
63 | Cc1ccc(-c2nc3ncccc3o2)cc1NC(=S)NC(=O)/C=C/c1ccccc1 | 5%
64 | COc1ccc(/C=N/Nc2ccc([N+](=O)[O-])cc2)cc1Br | 7%
65 | Cc1ccc(N2C(=O)c3ccc(-c4nc5ccccc5c(=O)o4)cc3C2=O)c(C)c1 | 5%
66 | O=[N+]([O-])c1ccc(OCCCN2CCCCC2)cc1 | 0%
67 | CCOc1ccccc1C=Nn1c(-c2ccc(Cl)cc2Cl)n[nH]c1=S | 15%
68 | Cc1nn(S(=O)(=O)c2ccc([N+](=O)[O-])cc2)c(C)c1Sc1ccc([N+](=O)[O-])cc1 | 18%
69 | COc1ccc(Br)cc1/C=C1\SC(N2CCOCC2)=NC1=O | 52% (active)
70 | CCOC(=O)C1=C(C)N=c2s/c(=C\c3ccc(-c4ccc(Cl)cc4)o3)c(=O)n2C1c1ccc(SC)cc1 (stereo not drawn) | 0%
71 | COc1ccccc1NC(=O)Cc1ccc(F)cc1F | 0%
72 | Cc1ccc(/C=C/C(=O)Nc2ncc(Cc3cc(Cl)ccc3Cl)s2)cc1 | 24%
73 | Cc1cc(=O)[nH]c(SCC(=O)c2ccc(Br)cc2)n1 | 4% and 9%
74 | O=C(COc1ccc(Br)cc1)Nc1ccc(-c2nc3cc(Cl)ccc3o2)cc1 | 59% (active)
75 | CCOc1ccc(N(CC(=O)NCCSCc2ccc(Cl)cc2)S(C)(=O)=O)cc1 | 22%

Row | SMILES | inhibition
76 | O=C(Nc1ccc(Cl)c(Cl)c1)OCCOc1ccccc1Cl | 48%
77 | COc1cccc2cc(-c3csc(Nc4ccccc4C)n3)c(=O)oc12 | 20%
78 | CCOc1cc(/C=N/NC(=O)c2ccncc2)ccc1OC(=O)c1ccco1 | 5%
79 | CCOc1ccc(N2C(=O)NC(=O)/C(=C\c3ccccc3OC)C2=O)cc1 | 5%
80 | Fc1cccc(-c2nnc(SC(c3ccccc3)c3ccccc3)n2-c2ccccc2)c1 | 13%
81 | CCCOC(=O)C1=C(C)NC2=C(C(=O)CCC2)C1c1cccc(O)c1 (stereo not drawn) | 2%
82 | COc1ccc(C(=O)Nc2ccc(Cc3ccc(NC(=O)c4ccc(OC)cc4)cc3)cc2)cc1 | 52% (active)
83 | O=C(O)/C=C\C(=O)N/N=C/c1ccccc1 | 4%
84 | O=C(N/N=C/c1ccccc1[N+](=O)[O-])c1ccc(O)c(O)c1 | 51% (active)
85 | O=C(NNC(=O)c1cccc(O)c1)c1ccc(Br)cc1 | 10%
86 | CCN1CCN(CC(O)COc2ccc(C(C)(C)C)cc2)CC1 (stereo not drawn) | 0%
87 | O=C(NC(=S)Nc1ccc(-c2nc3cc(Cl)ccc3o2)cc1)c1ccc(F)cc1 | 8%
88 | CN(c1ccc(C(=O)N2CCCC2)cc1)S(=O)(=O)c1ccccc1 | 5%
89 | COc1ccc(CNC(=O)c2ccc(Cl)c(Cl)c2)cc1 | 8%
90 | Cc1cc(C)nc(SCC(=O)c2ccc(O)c(O)c2)n1 | 74% (active)
91 | CCOc1cc(C=C2C(=O)NC(=O)NC2=O)ccc1OC(=O)c1cccc2ccccc12 | 56% (active)
92 | O=C(/C=C/c1ccc(-c2ccccc2Br)o1)c1ccc(Cl)cc1 | 13%
93 | CCc1ccc(/C=C2/SC(=S)N(CCC(=O)O)C2=O)cc1 | 8%
94 | COc1cccc(/C=C2/SC(=O)N(CNc3ccc(Br)cc3C)C2=O)c1 | 58% (active)
95 | Cc1sc(NS(=O)(=O)c2ccc([N+](=O)[O-])cc2)nc1-c1ccc(Br)cc1 | 12%
96 | COc1ccc(S(=O)(=O)n2nnc3ccccc32)c2ccccc12 | 55% (active)
97 | O=C(O)C1Nc2ccc(F)cc2C2C=CCC12 (stereo not drawn) | 12%
98 | CCOC(=O)C1=C(C)NC(C)=C(C(=O)OC)C1c1ccc([N+](=O)[O-])cc1 (stereo not drawn) | 16%
